Compound activity from PubChem BioAssay.
Rows were chosen to be rich in hits. Some 6.3% of all compounds tested hit in one or more screens of this group.
TGFb inhibitor: qHTS for Inhibitors of TGF-b | HepG2 CAGA-GFP TGF-b/SMAD3 reporter, GFP fluorescence, 18 h; TGF-beta stimulated, 500 pg/mL final | Potency, µM (top dose mostly 46.1 µM), without a hit: at the highest dose activity, negative = inhibition, actives largely listed as inhibitors | 1.2% of 410,000 active; note: % is set by controls: 0 for no effect and ±100 for the full control effect; nearly all actives have a fitted effect of over 65% in size
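HEPG2 CAGA-GFP cells (1000/well, DMEM with 1% FBS) were pre-incubated 2 h at 37 degrees C, given compound by pin tool, then stimulated with TGF-beta at 500 pg/mL final for 18 h before per-cell GFP fluorescence imaging.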
VP16 counter: VP16 counterscreen qHTS for inhibitors of ROR gamma transcriptional activity; Drosophila S2 Gal4-VP16 UAS-luciferase, luminescence, 20 h; Potency, µM (top dose mostly 53.6 µM), without a hit: top-dose activity, negative = inhibition, usual class: inhibitors; 3.5% of 310,000 active;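 note: Gal4-VP16 expression switched on by copper sulfate through the metallothionein promoter; % is set by controls: 0 for no effect and ±100 for the full control effect; nearly all actives have a fitted effect of over 50% in size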
HepG2 viability: qHTS for Inhibitors of TGF-b: Cytotox Counterscreen; HepG2 CAGA-GFP viability, ATP luminescence, 18 h; AID 588856, 2011; 0.76% of 410,000 active; Potency, µM (highest dose often 46.1 µM), for the others: top-dose activity change, negative = cytotoxicity, actives largely listed as cytotoxic
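HepG2 CAGA-GFP cells (1000/well, DMEM with 1% FBS) received compound, then TGF-beta at 500 pg/mL final, and were incubated 18 hours at 37 degrees C. Viability was read by CellTiter-Glo luminescence. Media-only wells were set as complete cell-killing and DMSO as no toxicity.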
RORgamma inh: qHTS for inhibitors of ROR gamma transcriptional activity; Nuclear receptor ROR-gamma (Mus musculus), P51450; Drosophila S2 Gal4-RORgamma UAS-luciferase reporter, 20 h; Potency, µM (doses to about 53.6 µM), without a hit: at the highest dose activity change, negative = inhibition, hits mostly inhibitors; 5.4% of 310,000 active; note: % is set by controls: 0 for no effect and ±100 for the full control effect; nearly all actives have a fitted effect of over 60% in size
Target sequence (P51450 whole entry, looked up, the tested form may be a part): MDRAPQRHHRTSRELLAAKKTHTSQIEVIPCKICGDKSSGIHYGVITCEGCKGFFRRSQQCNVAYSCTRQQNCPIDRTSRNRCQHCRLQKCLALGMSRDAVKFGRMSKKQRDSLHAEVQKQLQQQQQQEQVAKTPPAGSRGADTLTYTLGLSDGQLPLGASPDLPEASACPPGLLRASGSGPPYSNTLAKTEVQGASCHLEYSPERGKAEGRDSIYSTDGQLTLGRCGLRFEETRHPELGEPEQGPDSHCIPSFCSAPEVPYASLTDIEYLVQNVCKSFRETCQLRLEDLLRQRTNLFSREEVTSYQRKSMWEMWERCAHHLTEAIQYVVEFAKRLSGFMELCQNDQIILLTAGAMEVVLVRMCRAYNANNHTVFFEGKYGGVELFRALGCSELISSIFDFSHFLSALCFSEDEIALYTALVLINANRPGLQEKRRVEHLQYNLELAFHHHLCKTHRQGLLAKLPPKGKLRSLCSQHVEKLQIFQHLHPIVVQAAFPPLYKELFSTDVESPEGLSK
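A Gal4/UAS one-hybrid system in insect cells: metallothionein-promoter Gal4–ROR gamma fusion plus Photinus luciferase reporter. Copper sulfate 700 uM final, 20 hr ambient incubation, luminescent detection after 10 min with reagent.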
ATXN2 expr inh: Primary qHTS for Inhibitors of ATXN expression; 0.72% of 360,000 active; Potency, µM (doses to about 57 µM), inactives show at the highest dose activity change, negative = inhibition, actives largely listed as inhibitors; HEK-293 ATXN2-luciferase reporter, luminescence, 24 h; note: % is set by controls: 0 for no effect and ±100 for the full control effect; nearly all actives have a fitted effect of over 55% in size
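qHTS (up to 57 uM final) was run with 24 h compound exposure of reporter cells at 37 °C. Each well was multiplexed: SteadyGlo luminescence measured ATXN2-luciferase expression after a fluorogenic Gly-Phe-AFC viability readout (25 uM final).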
ATXN viability: Viability Counterscreen for Primary qHTS for Inhibitors of ATXN expression. S2 cells (HEK-293 line with an ATXN2-luciferase reporter) viability, CellTiter-Fluor protease fluorescence, 24 h. Potency, µM (doses to about 56.7 µM), usual class: cytotoxic. 0.49% of 400,000 active; note: nearly all actives have a fitted effect of over 40% in size
Active calls of the source: *; i = inactive; ? = inconclusive; · = no result shown; [ ] = dose if it differs, or a comment. Calls come from the whole dose curve; as a rule, active = well fitted curve in the direction sought with a large enough effect; inconclusive = small, poorly fitted or top-dose-only effect, or another doubt; inactive = no such curve, though single readings can be large; an effect the other way counts as inactive or inconclusive. Potency is the fitted concentration of half-maximal effect.

SMILES	TGFb inhibitor	VP16 counter	HepG2 viability	RORgamma inh	ATXN2 expr inh	ATXN viability
CC(NC(=O)Nc1ccccc1C(F)(F)F)c1c(-n2cccc2)sc2c1CCCC2 (configuration not stated)	5%	·	0%	·	-3%	i
CN(C)c1ccc(/C=N\Nc2ccc([N+](=O)[O-])cc2[N+](=O)[O-])cc1Br	20%	·	-9%	·	·	·
Cc1cc(Cl)cc(C)c1OCCCCn1ccnc1	1%	-29%	-16%	11µM*	-38%	i
O=C/C=C/c1c(-c2ccccc2)cc2oc3ccccc3cc1-2	11µM*	?	16µM*	?	?	?
CCc1cc(C(=O)NCC2Cc3cc(-c4ccccc4C(C)=O)ccc3O2)no1 (configuration not stated)	·	·	·	·	·	i
Nc1nonc1-n1nnc(C(=O)N/N=C/c2ccco2)c1-c1ccccc1	3%	?	-7%	?	-2%	i
CN(C)c1ccc(/C=C2\SC(=O)N(CCc3nnc(N)s3)C2=O)cc1	9%	4.5µM*	-10%	2.5µM*	4µM*	i
COc1ccc(NC(=O)C(=O)Nc2cccc3ccccc23)c(OC)c1	5%	-9%	4%	-24%	-9%	i
Cc1cc(C(=O)COC(=O)c2ccc[nH]c2=O)c(C)n1-c1ccccc1F	-5%	?	-13%	?	·	i
O=C(Oc1coc(CSc2ncccn2)cc1=O)c1cccc([N+](=O)[O-])c1	3%	3%	-22%	-27%	-3%	i
COc1cc(/C=N/N=C(N)N)ccc1OCc1ccc(Cl)cc1	?	-27%[10 µM]	10µM*	-105%	?	i
CCC(=O)NNc1ncnc2ccccc12	-6%	-1%	5%	12%	·	i
CC1(C(=O)Nc2ccc3ccccc3c2)CCC(=O)N1C1CC1 (configuration not stated)	-17%	·	3%	·	8%	i
CC(C)(C)C1CCC(OCC(O)CN2CCN(Cc3ccccc3)CC2)CC1 (configuration not stated)	?	-24%	11µM*	-25%	0%	?
Nc1ccc(-n2cc(-c3ccccc3)[nH]c2=S)cc1	10%	?	1%	8.9µM*	13%	i
Cc1sc2ccccc2[n+]1C	-6%	·	-9%	·	·	·
Cc1cc(C)cc(NC(=O)C2CCCN2S(=O)(=O)c2ccc3nc(-c4ccccc4)[nH]c3c2)c1 (configuration not stated)	?	·	-29%	·	·	·
CCc1cccc(C)c1Nc1c(-c2cccc(O)c2)nc2nc(C)cc(C)n12	?	·	-31%	·	·	·
O=C(NC(=S)Nc1nc(-c2ccccc2)cs1)c1ccco1	-8%	?	0%	3.5µM*	7%	i
Cc1ccc(CNC(=O)Cn2c(SCC(=O)Nc3ccc(F)cc3)nc3ccccc32)cc1	?	·	7.1µM*	·	?	?
Cc1ccc(NC(=O)CC(C)CC(=O)NCc2ccccc2)cc1Cl (configuration not stated)	-19%	1%	-26%	-5%	-28%	i
S=C(NCc1ccco1)Nc1cccc(Cl)c1	?	7.1µM*	-21%	1.8µM*	1%	i
CNC(=O)OCc1nc(SSC(C)(C)C)n(C)c1COC(=O)NC	11µM*	·	-77%	·	?	·
COC(=O)c1ccc(NC(=S)NC2CCCCC2)cc1	-5%	?	-24%	7.1µM*	24%	i
O=C(Nc1cc(F)c(Br)cc1F)c1ccc(Cl)cc1	-3%	-1%	-23%	4%	14%	i
COc1cccc(C(=O)N2CCc3c(C(=O)NC(C)c4ccco4)c(OC)cc(=O)n3CC2)c1OC (configuration not stated)	·	·	·	·	·	i
Cc1nc2c(-c3ccccc3)c(C)[nH]n2c(=O)c1Cc1ccc(Br)cc1	2.5µM*	·	-46%	·	·	·
